Compound activity deposited in PubChem by several laboratories.
TNF necrop inh: inhibitors of TNF-alpha triggered necroptosis, primary screen, cell-based, Jurkat FADD-/-, single concentration; Jurkat FADD-/- TNF necroptosis rescue, ATP luminescence, 24 h; 0 = TNF only, 100 = no-TNF cells; activation (protection from cell death), % at 10 µM; actives 0.068% (n = 220,000);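 active = activation, meaning protection from cell death, of at least 50% relative to plate controls; inactive = activation below 50%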;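 note: necroptosis triggered by 40 ng/mL TNF-alpha added together with compound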
L929 necroptosis: inhibitors of zVAD-triggered necroptosis, primary screen, L929 cells; L929 zVAD necroptosis rescue, ATP luminescence, 24 h; with zVAD 60 µM; viability rescue, % at 10 µM; actives 0.38% (n = 220,000); AID 1377, 2008;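 active = activation, scaled between plate controls, above about 75%, limit read from the data; inactive = activation under that limit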;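 note: 0% = zVAD with DMSO and 100% = DMSO alone without zVAD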
Bim-Mcl-1: inhibitors of Bim peptide binding to Mcl-1, primary screen, biochemical, bead-based flow cytometry, multiplex. Induced myeloid leukemia cell differentiation protein Mcl-1 (Homo sapiens), Q07820. Bim peptide-Mcl-1 binding. inhibition, % at 10 µM. actives 0.1% (n = 190,000); in the data active = inhibition above about 40%;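 note: 0% = no compound tracer wells and 100% = peptide blocker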
MCL1 BIM primary: inhibitors of MCL1 binding to BIM-BH3, primary screen, biochemical, fluorescence polarization; AID 2057, 2009; Induced myeloid leukemia cell differentiation protein Mcl-1 (Homo sapiens), Q07820; GST-MCL1 / FITC-Bim-BH3 fluorescence polarization; actives 0.68% (n = 320,000); inhibition, % at 10.9 µM;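 active = inhibition above the mean inhibition of all tested compounds plus 3 SD, set per campaign, cut at about 40% in these data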;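 note: 0% = DMSO wells and 100% = unlabeled Bim-BH3 peptide control; higher means more loss of mP so more displacement of Bim peptide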
Mcl1-Noxa inh: Mcl-1/Noxa binding inhibitors, primary screen, biochemical, TR-FRET, 1536-well; Induced myeloid leukemia cell differentiation protein Mcl-1 (Homo sapiens), Q07820; TR-FRET Mcl-1/Noxa peptide binding, 2 h; inhibition, % at 21.7 µM; actives 1.5% (n = 220,000);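 active = compounds that cut the protein-peptide binding signal by more than 50% relative to plate controls in a single-dose test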;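 note: His-tagged Mcl-1 with rhodamine Noxa BH3 peptide and terbium anti-His antibody; 0% = Mcl-1 plus Noxa peptide wells and 100% = peptide-only wells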
Mcl1-Bid inh: Mcl-1/Bid binding inhibitors, primary screen, biochemical, TR-FRET, 1536-well. TR-FRET Mcl-1/Bid-Dy647 peptide binding. inhibition, % at 21.7 µM. actives 0.97% (n = 220,000). AID 1021, 2008;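 active = compounds that cut the binding signal by more than half at the single screening dose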;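 note: His-tagged Mcl-1 with europium anti-His antibody binding Bid BH3 peptide; 0% = Mcl-1 plus peptide wells and 100% = peptide-only wells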
Bcl-xL conf: Bcl-xL inhibitors blocking Bim BH3 binding, confirmation, counter-screen for MCL1 inhibitor project, biochemical, fluorescence polarization. shares compounds with MCL1 BIM primary. AID 2166, 2009. GST-Bcl-xL / FITC-Bim BH3 peptide FP binding. inhibition, % at 10.9 µM. actives 54% (n = 1,700);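 active = inhibition above a cutoff equal to the mean inhibition of all tested compounds plus 3 SD, cut at about 30% in these data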;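 note: 0% = DMSO wells and 100% = unlabeled Bim BH3 control peptide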
Target sequence (Q07817 whole entry, looked up): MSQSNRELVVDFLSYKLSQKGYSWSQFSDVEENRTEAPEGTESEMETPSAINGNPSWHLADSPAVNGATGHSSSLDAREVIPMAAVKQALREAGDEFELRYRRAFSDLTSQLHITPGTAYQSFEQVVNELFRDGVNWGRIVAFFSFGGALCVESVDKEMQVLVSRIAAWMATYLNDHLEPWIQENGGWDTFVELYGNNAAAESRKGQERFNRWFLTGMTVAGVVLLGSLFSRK
MCL1 BIM confirm: inhibitors of MCL1 binding to BIM-BH3, confirmation, biochemical, fluorescence polarization, triplicate; shares compounds with MCL1 BIM primary; GST-MCL1 / FITC-Bim-BH3 fluorescence polarization; inhibition, % at 10.9 µM; actives 61% (n = 1,700); AID 2168, 2009;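 active = inhibition above the average of all tested compounds plus 3 SD, cut at about 40% in these data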;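 note: 0% = DMSO wells and 100% = unlabeled Bim-BH3 control peptide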
The depositor's hits bear a star; · = not tested or not shown; + = active, no number. An excerpt weighted towards active compounds, which were near 2.4% of everything screened.

SMILES	TNF necrop inh	L929 necroptosis	Bim-Mcl-1	MCL1 BIM primary	Mcl1-Noxa inh	Mcl1-Bid inh	Bcl-xL conf	MCL1 BIM confirm
CN1C[C@H](CO)C=C2c3cccc4[nH]cc(c34)C[C@H]21	-1	0	1	79*	19	-23	65*	87*
C[Se]C[C@@H](N)C(=O)O	·	·	·	7	·	·	·	·
CC(=O)O[C@H]1CC[C@@]2(C)[C@H](C1)C(=O)C[C@H]1[C@@H]3CC[C@@H]4[C@@H](CN5C[C@@H](C)CC[C@H]5[C@@]4(C)O)[C@@H]3C[C@@H]12	·	·	·	2	·	·	·	·
Cc1ccc(/C=C2/Sc3ccc(C(=O)N4CCC5(CC4)OCCO5)cc3NC2=O)cc1	·	·	·	125*	·	·	108*	131*
Cn1ncc(Cl)c1C(=O)N1CCC2(CC1)OCCO2	·	·	·	3	·	·	·	·
COc1ccccc1N1C(=O)NC(=O)/C(=C/c2ccc([N+](=O)[O-])s2)C1=O	-21	-1	·	25	45	-25	·	·
CC(C(=O)c1ccc(Cl)cc1Cl)n1cncn1 (centres undefined)	·	·	·	4	·	·	·	·
COc1ccc(N2C(=O)NC(=O)/C(=C\c3ccc([N+](=O)[O-])s3)C2=O)cc1	-7	-1	1	41*	51*	-15	44*	55*
Oc1c(Cl)c(Cl)c(Cl)c(Cl)c1Cl	·	·	·	53*	·	·	11	38
O=C1NC(=O)N(Cc2ccco2)C(=O)/C1=C/c1ccc(-c2cccc([N+](=O)[O-])c2)o1	0	0	8	43*	93*	-2	24	62*
COc1cccc(N2C(=O)NC(=O)/C(=C/c3ccc4c(c3)Cc3ccccc3-4)C2=O)c1	-1	1	0	2	41	9	·	·
O=C1C(Cl)=CC(=Nc2ccc(O)cc2)C=C1Cl	·	·	·	44*	·	·	40*	60*
CN(C)[C@@H]1C(=O)C(C(N)=O)=C(O)[C@@]2(O)C(=O)C3=C(O)c4c(O)cccc4[C@@](C)(O)C3C[C@@H]12 (some centres undefined)	·	·	·	51*	·	·	17	26
CCCCCCn1c(O)c(/C=N/N2CCCCCC2)c(=O)[nH]c1=O	2	1	·	-1	-10	-24	·	·
O=C1NC(=O)N(Cc2ccc(F)cc2)C(=O)/C1=C\c1ccc(N2CCCC2)cc1	-4	1	·	-98	35	-35	·	·
COc1ccc(-n2c(/C=C/c3ccc(O)c(OC)c3)nc3ccccc3c2=O)cc1	·	·	·	-8	·	·	·	·
Cc1c(C(c2ccc(Cl)cc2Cl)c2c(O)c3ccccc3oc2=O)c(=O)n(-c2ccccc2)n1C (centres undefined)	-1	1	-1	1	35	9	·	·
O=C1NC(=O)N(Cc2ccc(F)cc2)C(=O)/C1=C\c1ccc([N+](=O)[O-])s1	-21	-1	·	40*	93*	31	17	44*
CC[N+](CC)(CC)CC	2	1	·	50*	-8	-49	13	2
NC(Cc1cc(O)c(O)cc1O)C(=O)O (centres undefined)	·	·	·	95*	·	·	55*	96*
Cc1ccc(N2C(=O)/C(=C/N3CCN(C(=O)c4ccco4)CC3)C(=O)NC2=S)cc1C	-3	0	0	-1	8	-41	·	·
N[C@@H](CCl)C(=O)O	·	·	·	2	·	·	·	·
Nc1c2c(nc3ccccc13)CCN(Cc1ccccc1)C2	·	·	·	+	·	·	72*	101*
